# PubChem BioAssay (NCATS)
# Where “and” joins values, the source holds several entries; their conditions need not be identical. Equal entries are not always repeated. Records with an inconclusive call do not appear. Entries that show only a call come without a potency. Some structures have more than one record in an assay (separate samples or runs), and their calls can disagree. Calls of active or inactive are those of the source. Unless noted, calls follow the shape of the dose curve; as a rule, active = well fitted curve in the direction sought with a large enough effect; inconclusive = small, poorly fitted or top-dose-only effect, or another doubt; inactive = no such curve, though single readings can be large; an effect the other way counts as inactive or inconclusive.
# Experiments:
# [1] = qHTS profiling of the MIPE4 collection as inhibitors of Plasmodium falciparum (HB3) proliferation (AID 743347; call rule not given here); conditions: P. falciparum HB3 in erythrocytes, SYBR Green DNA, 72 h; at 28.5 µM (top of the series) unless noted
# In short: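 Parasite DNA was quantified by SYBR Green I fluorescence (ex 485, em 535 nm) after overnight lysis in saponin/Triton buffer at room temperature. Cultures at 0.3% parasitemia and 2.5% hematocrit were first exposed to compound for 72 h at 37 C; signals were normalised to artemisinin (0.29 uM) and vehicle wells.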
# [2] = High-throughput drug toxicity screening in the BPDCN cell line Gen2.2 (AID 1224824; call rule not given here;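 also: cells exposed to compounds for 48 h before reading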); conditions: Gen2.2 BPDCN cells; at 45.8 µM (top of the series) unless noted
# In short: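 Gen2.2 cells, 500 per well in phenol red-free RPMI with 10% FBS, exposed to compounds 48 h at 37 C, 5% CO2; viability by CellTiter-Glo luminescence. Percent activity scaled to DMSO (100%) and 9.2 uM bortezomib final (0%).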
# [3] = High-throughput drug toxicity screening in the BPDCN cell line Cal-1 (AID 1224825; call rule not given here); conditions: Cal-1 BPDCN cell viability, qHTS; at 45.8 µM (top of the series) unless noted
# In short: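 CellTiter-Glo luminescence after 48 h compound exposure; percent activity scaled with DMSO as 100% and bortezomib (9.2 uM final) as 0%. Cal-1 cells seeded at 500/well in RPMI, 10% FBS, no phenol red.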
# [4] = qHTS assay for measurement of the activity of small molecule inhibitors on Zika virus induced Caspase-3 activity in human iPSC derived neural progenitor cells (hNPCs) (AID 1224857); also: nearly all actives have a fitted effect of over 65% in size; also: potency is read from the fitted curve at half-maximal effect
# In short: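 Quantitative HTS format: human iPSC neural progenitors, 1 h compound pretreatment, ZIKV 2 FFU/cell for 6 h at 37 C. Percent inhibition derived from luminescent caspase-3/7 signal between uninfected and infected controls.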
# [5] = qHTS assay for measurement of the activity of small molecule inhibitors on Zika virus induced Caspase-3 activity in human astrocytoma cells (AID 1224859); also: potency is read from the fitted curve at half-maximal effect
# In short: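 Readout is luminescence from Caspase-Glo 3/7 added after a 6 h ZIKV infection (2 FFU/cell) of compound-pretreated (1 h) SNB-19 cells; data expressed as % inhibition versus uninfected and infected wells.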
# [6] = qHTS Screen of the MIPE 4.0 Collection Against Ewings Sarcoma (RDES) (AID 1259252); also: nearly all actives have a fitted effect of over 35% in size; also: potency is read from the fitted curve at half-maximal effect
# In short: (§1)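 Viability screen: 48 h incubation at 37C, 95% humidity, 5% CO2 with serially titrated compound, followed by CellTiter-Glo readout.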
# [7] = qHTS Screen of the MIPE 4.0 Collection Against Ewings Sarcoma (TC71) (AID 1259253); also: nearly all actives have a fitted effect of over 40% in size; also: potency is read from the fitted curve at half-maximal effect
# In short: as §1
# [8] = qHTS Screen of the MIPE 4.0 Collection Against Ewings Sarcoma (EW8) (AID 1259255); also: nearly all actives have a fitted effect of over 35% in size; also: potency is read from the fitted curve at half-maximal effect
# In short: as §1
# [9] = qHTS Screen of the MIPE 4.0 Collection Against Ewings Sarcoma (TC32) (AID 1259256); also: nearly all actives have a fitted effect of over 45% in size; also: potency is read from the fitted curve at half-maximal effect
# In short: as §1
# [10] = qHTS assay to identify small molecule inhibitors of chordoma cells - UCH-1 (AID 1259355); also: nearly all actives have a fitted effect of over 55% in size
# In short: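 Screening used approved and investigational drugs in 15-point titration against 800 seeded cells per well. A fixed combination of auranofin with camptothecin, doxorubicin, rubitecan and topotecan followed compound addition, and growth was scored by CellTiter-Glo after 48hr.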
Compound,"growth, % of control [1]","cell viability, % of control (lower = more cytotoxic) [2]",viability (% of control) [3],Potency [4],Potency [5],Potency [6],Potency [7],Potency [8],Potency [9],Potency [10]
COc1ccc(C2(C#N)CCC(C(=O)O)CC2)cc1OC1CCCC1 (configuration not stated),101%,129%,87.2%,inactive,inactive,inactive,inactive,inactive,inactive,inactive
CC1=C(C)C(=O)C(C(CCCCCC(=O)O)c2ccccc2)=C(C)C1=O (configuration not stated),74.4%,195%,115%,inactive,inactive,inactive,inactive,inactive,inactive,
COC(=O)C1=C(C)NC(C)=C(C(=O)OC(C)C)C1c1cccc2nonc12 (configuration not stated),99.6%,131%,105%,inactive,inactive,23.5 µM (active),26.4 µM (active),,,
O=C(O)c1cc(=O)c2c(OCC(O)COc3cccc4oc(C(=O)O)cc(=O)c34)cccc2o1,81%,106%,115%,inactive,inactive,inactive,inactive,inactive,inactive,
O=C(NOCC1CC1)c1ccc(F)c(F)c1Nc1ccc(I)cc1Cl,63.7%,6.36%,7.67%,inactive,inactive,20.9 µM (active),20.9 µM (active),,16.6 µM (active),
Nc1ccc(S(N)(=O)=O)cc1,102%,169%,112%,inactive,inactive,inactive,,inactive,inactive,inactive
O=C(O)c1cccnc1Nc1cccc(C(F)(F)F)c1,74%,122%,88.7%,inactive,inactive,inactive,inactive,inactive,inactive,inactive
Oc1ccc(OCc2ccccc2)cc1,89.5%,226%,18.2%,inactive and 11.8 µM (active),inactive,2.35 µM (active),9.35 µM (active),4.18 µM (active),4.18 µM (active),inactive
c1ccc2[nH]c(-c3cscn3)nc2c1,9.5%,245%,102%,16.6 µM (active),16.6 µM (active),inactive,inactive,inactive,inactive,
CC(C)[N+]1(C)[C@@H]2CC[C@H]1CC(OC(=O)C(CO)c1ccccc1)C2 (some centres not stated),75%,31.9%,31.8%,inactive,inactive,inactive,inactive,inactive,inactive,inactive
Cc1cc2c(s1)Nc1ccccc1N=C2N1CCN(C)CC1,,199%,115%,inactive,inactive,inactive,,inactive,inactive,
COc1cc(Nc2c(C#N)cnc3cc(OCCCN4CCN(C)CC4)c(OC)cc23)c(Cl)cc1Cl,3.88%,5%,3.18%,inactive,inactive,3.32 µM (active),18.7 µM (active),,,
Cn1c(NCCN(CCO)CCCc2ccc([N+](=O)[O-])cc2)cc(=O)n(C)c1=O,9.64%,108%,67.6%,inactive,inactive,20.9 µM (active),18.7 µM (active),,,inactive
COc1c2occc2cc2ccc(=O)oc12,,109%,93.5%,inactive,inactive,inactive,,inactive,3.32 µM (active),
C[C@@H](c1ncncc1F)[C@](O)(Cn1cncn1)c1ccc(F)cc1F,,56.5%,55.6%,inactive,inactive,inactive,inactive,,inactive,
COCCCOc1ccnc(CS(=O)c2nc3ccccc3[nH]2)c1C (configuration not stated),,139%,104%,inactive,inactive,inactive,,inactive,8.33 µM (active),
CCOc1cc(CC(=O)N[C@@H](CC(C)C)c2ccccc2N2CCCCC2)ccc1C(=O)O,75.6%,23.9%,27.5%,inactive,inactive,inactive,inactive,inactive,inactive,inactive
O=c1c(O)c(-c2ccc(O)cc2O)oc2cc(O)cc(O)c12,99.8%,74.1%,84.9%,inactive,inactive,inactive,inactive,,inactive,
CCCc1cc(=O)[nH]c(=S)[nH]1,103%,62.4%,14.9%,inactive,inactive,inactive,inactive,,,inactive
CC1(C)C(=O)N(CCN2CCC(C(=O)c3ccc(F)cc3)CC2)c2ccccc21,34.5%,37.4%,85.6%,inactive,inactive,inactive,inactive,inactive,,
Cc1cc(Cl)ccc1OCCCC(=O)NO,41.9%,21.7%,3.6%,inactive,inactive,0.743 µM (active),9.35 µM (active),1.05 µM (active),11.8 µM (active),
